High-throughput results: PubChem BioAssay, National Center for Advancing Translational Sciences (NCATS)
ELG1 genotoxic: genotoxicity induction in ELG1-luciferase HEK293T cells; 330,000 compounds, 1.3% hits; HEK293T ELG1-luciferase reporter, luminescence, 16 h; Potency, µM (titrated, usually from 46 µM), hits mostly activators; further: nearly all actives have a fitted effect of over 60% in size
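Luminescence read-out: rising ELG1-luciferase signal, reflecting elevated ELG1 protein under genetic stress, flags genotoxic compounds. Cells were treated for 16 hr at 37 °C before ONE-Glo detection.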
NPC1 promoter act: NPC1 promoter activation | Huh7 NPC1 promoter luciferase reporter, 24 h | Potency, µM (top dose mostly 9.22 µM), hits mostly activators | 320,000 compounds, 2.4% hits; further: nearly all actives have a fitted effect of over 60% in size
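Readout is luciferase luminescence, reflecting NPC1 promoter activation in stably transfected Huh7 cells after 24 h compound exposure at 37 °C in reduced-serum medium with 10% FBS.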
SMN2 splice enh: increases expression of the SMN2 splice variant; AID 1458; Potency, µM (titrated, usually from 46.1 µM), actives largely listed as activators; 210,000 compounds, 2.8% hits; HEK293 SMN2-luciferase splicing reporter, luminescence, 30-36 h; further: nearly all actives have a fitted effect of over 55% in size
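HEK293 cells carry an SMN2 minigene-luciferase reporter in which exon 7 inclusion puts luciferase in frame. Cells were seeded at 2000 cells/well, attached for 10-12 hours, then exposed to compounds for 30-36 hours at 37C before ONE-Glo luminescence.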
Rab9 prom act: activates the Rab9 promoter. Huh7 Rab9 promoter-luciferase reporter, luminescence, 24 h. Potency, µM (highest dose often 9.22 µM), hits mostly activators. 320,000 compounds, 2.8% hits. AID 485297; further: nearly all actives have a fitted effect of over 60% in size
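Luciferase signal after 10 min detection reagent at ambient indicates Rab9 promoter upregulation; stably transfected Huh7 cells were treated 24 h with compound in DMSO at 37 °C, 5% CO2.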
FLuc counter: counter-screen for miR-21 project: firefly luciferase inhibitors or activators. purified FLuc, Km substrates, luminescence inhibition. Potency, µM (series often up to 57.5 µM), actives largely listed as inhibitors. 360,000 compounds, 6.9% hits. AID 588342; further: nearly all actives have a fitted effect of over 55% in size
Target sequence (P08659 whole entry, looked up): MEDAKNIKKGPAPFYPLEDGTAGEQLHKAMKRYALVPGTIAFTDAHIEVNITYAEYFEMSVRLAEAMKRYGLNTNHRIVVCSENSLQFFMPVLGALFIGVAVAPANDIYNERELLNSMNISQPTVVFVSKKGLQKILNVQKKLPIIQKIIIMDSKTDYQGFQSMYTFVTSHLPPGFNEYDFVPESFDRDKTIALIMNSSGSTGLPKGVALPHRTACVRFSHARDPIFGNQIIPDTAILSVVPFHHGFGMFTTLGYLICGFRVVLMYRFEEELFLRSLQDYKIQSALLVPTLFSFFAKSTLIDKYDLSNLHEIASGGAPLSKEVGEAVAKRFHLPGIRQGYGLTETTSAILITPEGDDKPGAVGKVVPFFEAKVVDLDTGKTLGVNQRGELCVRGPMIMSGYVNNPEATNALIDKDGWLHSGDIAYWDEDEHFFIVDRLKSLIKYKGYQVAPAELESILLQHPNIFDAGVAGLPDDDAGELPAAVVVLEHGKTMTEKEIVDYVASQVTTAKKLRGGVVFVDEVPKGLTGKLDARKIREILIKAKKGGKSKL
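Purified P. pyralis luciferase, 10 nM final, with Km-level 10 uM D-luciferin and 10 uM ATP in 50 mM Tris acetate pH 7.5, 10 mM Mg acetate, 0.01% Tween-20, 0.05% BSA; 6-point qHTS titration about 60 µM downward; luminescence read.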
Each line names hits and unclear results; the compound was inactive in the other large screens. Most compounds without a hit are left out; they make up all but 7.4% or so of the library. The call rests on the fitted dose curve; in most records, active means well fitted curve in the direction sought with a large enough effect; inconclusive means small, poorly fitted or top-dose-only effect, or another doubt; inactive means no such curve, though single readings can be large; an effect the other way counts as inactive or inconclusive.

COc1ccc(-c2nn(-c3ccccc3)cc2/C=C/C(=O)OCC(=O)Nc2ccccc2C#N)cc1	ELG1 genotoxic inconclusive
Cc1ccc2nc(N/N=C/c3ccccc3C#N)nc(-c3ccccc3)c2c1	FLuc counter 11µM
COc1ccc(OCc2cc(C(=O)NC(C)c3cnn(C)c3)no2)c(Cl)c1 (configuration not stated)	ELG1 genotoxic inconclusive, NPC1 promoter act inconclusive, Rab9 prom act inconclusive, FLuc counter 13µM (no result: SMN2 splice enh)
CCc1nc2cc(Cl)c(Cl)cc2nc1CC	none (no result: SMN2 splice enh)
c1ccc(Nc2nc(-c3ccccc3)ns2)cc1	ELG1 genotoxic 1.8µM, NPC1 promoter act 1.8µM, Rab9 prom act 1.3µM, FLuc counter 2.1µM (no result: SMN2 splice enh)
Cc1ccc(NC(=S)N2CCCC2)cc1	FLuc counter inconclusive
Cc1c(CCC(=O)N[C@@H](C)C(=O)O)c(=O)oc2cc3oc4c(c3cc12)CCCC4	FLuc counter 10.7µM (no result: SMN2 splice enh)
CCOC(=O)c1sc(NC(=O)c2ccc(=O)[nH]c2)nc1C	FLuc counter inconclusive (no result: SMN2 splice enh)
Cc1ccc(NC(=O)c2cncc(Br)c2)cc1S(=O)(=O)N(C)C	ELG1 genotoxic inconclusive, NPC1 promoter act inconclusive, SMN2 splice enh 11.2µM, Rab9 prom act inconclusive, FLuc counter 9.53µM
COC(=O)c1c(-c2cccs2)csc1NC(=O)c1cccnc1	Rab9 prom act inconclusive, FLuc counter 17µM
Cc1ccc(O)c(NC(=O)c2cc(-c3ccccc3)on2)c1	ELG1 genotoxic 16µM, NPC1 promoter act inconclusive, FLuc counter inconclusive (no result: SMN2 splice enh)
Cc1cccc(-c2ocnc2C(=O)Nc2ccccc2NC(=O)c2ccccn2)c1	FLuc counter 13µM (no result: SMN2 splice enh)
O=C(Nc1ccccc1C(=O)N/N=C/c1ccco1)c1ccc(Cl)cc1	FLuc counter 2.13µM
CC(C)(C)c1ccc(C(=O)NNC(=O)Cc2cccc3ccccc23)cc1	FLuc counter 15.1µM
COc1cc2ccccc2nn1	none (no result: SMN2 splice enh)
COc1cc(/C=N/NC(=O)c2ccc(-c3ccccc3)cc2)cc(OC)c1OC	FLuc counter 11µM
Cc1cccnc1NC(=O)c1cccc(NC(=O)CC2SC(N3CCCCC3)=NC2=O)c1 (configuration not stated)	none (no result: SMN2 splice enh)
Fc1cccc(Cl)c1CNc1ccc(N2CCCC2)cc1	FLuc counter 9.5µM
Cc1cccc(NC(=O)C(=O)C2C(=O)Nc3ccccc32)c1 (configuration not stated)	FLuc counter 15µM (no result: SMN2 splice enh)
NC(=O)c1ccccc1OCc1nc2ccccc2s1	ELG1 genotoxic inconclusive, NPC1 promoter act inconclusive, Rab9 prom act inconclusive, FLuc counter 3.01µM (no result: SMN2 splice enh)
COc1ccc(-n2ncc3c(N4CCC(C(N)=O)CC4)ncnc32)cc1	NPC1 promoter act 3.55µM, Rab9 prom act 2.82µM, FLuc counter 15.1µM
Cn1c(SCC(=O)c2ccccc2)nnc1-c1cccs1	ELG1 genotoxic inconclusive, NPC1 promoter act 3.2µM, Rab9 prom act 2.8µM, FLuc counter 12µM (no result: SMN2 splice enh)
Cc1nc2nc(-c3ccccc3)[nH]n2c(=O)c1C	ELG1 genotoxic inconclusive, SMN2 splice enh inconclusive, Rab9 prom act inconclusive, FLuc counter inconclusive
CC(=O)Nc1nc2ccc(C(=O)NC3CCCCC3)cc2s1	none
Cc1ccc(-c2cc(C(=O)NCc3ccc4c(c3)OCO4)[nH]n2)c(O)c1C	FLuc counter 19µM
O=S(=O)(c1cc(-c2nc3ccccc3s2)ccc1Cl)N1CCOCC1	none
CN(/N=C/c1cccnc1)c1cnc2ccccc2n1	ELG1 genotoxic inconclusive, NPC1 promoter act inconclusive, SMN2 splice enh 11µM, Rab9 prom act 2.8µM, FLuc counter 5.4µM
CCOC(=O)C1CCN(C(=O)CNC(=O)c2nn(-c3ccc(OC)c(OC)c3)c(=O)c3ccccc23)CC1	FLuc counter 4.8µM (no result: SMN2 splice enh)
CCc1cccc(OCC(=O)Nc2ccc(S(=O)(=O)Nc3cc(C)nc(C)n3)cc2)c1	FLuc counter inconclusive (no result: ELG1 genotoxic, NPC1 promoter act, Rab9 prom act)
COC(=O)c1ccc(NC(=O)C(=O)N2CCCC2)cc1	ELG1 genotoxic inconclusive, NPC1 promoter act 2.82µM, SMN2 splice enh inconclusive, Rab9 prom act inconclusive, FLuc counter 21.3µM
COc1ccc(Cl)cc1NC(=O)CC1S/C(=N/N=C2CCCCCC2)NC1=O (configuration not stated)	none (no result: SMN2 splice enh)
COC(=O)[C@H](Cc1ccccc1)NC(=O)NCCc1ccccc1F	none (no result: SMN2 splice enh)
Cc1cccc(Oc2coc3cc(O)ccc3c2=O)c1	ELG1 genotoxic inconclusive, FLuc counter inconclusive (no result: SMN2 splice enh)
COc1cc2cc(CN(CCc3ccccc3C)C(=S)NCCCN(C)C)c(=O)[nH]c2cc1OC	none
COc1ccc(S(=O)(=O)NCC2CCCO2)c(Cl)c1Cl (configuration not stated)	none (no result: SMN2 splice enh)
Cc1ccccc1-c1cc(-c2ccccc2O)n[nH]1	ELG1 genotoxic inconclusive, SMN2 splice enh 25.1µM, Rab9 prom act 3.16µM, FLuc counter inconclusive
O=S(=O)(O)c1cc(N=Nc2cccc3ccccc23)c(O)c2ncccc12	none (no result: ELG1 genotoxic, NPC1 promoter act, Rab9 prom act, FLuc counter)
CC(=O)c1sc(Nc2nc3ccc(F)cc3s2)nc1C	NPC1 promoter act 2.8µM, SMN2 splice enh 13µM, Rab9 prom act 1.8µM, FLuc counter 3.4µM
Cc1nc2ccn(Cc3ccccc3)c(=O)c2cc1C(=O)Nc1ccc(F)cc1Cl	none (no result: ELG1 genotoxic, NPC1 promoter act, SMN2 splice enh, Rab9 prom act)
COc1ccc(C2CN=NC23CCCc2ccccc2C3=O)cc1 (configuration not stated)	none
CC1CC1C(=O)OCC(=O)Nc1ccc(N=Nc2ccccc2)cc1 (configuration not stated)	ELG1 genotoxic 16µM, NPC1 promoter act 3.2µM, SMN2 splice enh 13µM, Rab9 prom act 1.8µM, FLuc counter inconclusive
CC(C)CNC(=O)c1cnn2c(C(F)(F)F)cc(C(F)(F)F)nc12	none (no result: SMN2 splice enh)
CCOc1ccc2nc(/N=C/c3c(C)[nH]n(-c4ccccc4)c3=O)sc2c1	ELG1 genotoxic inconclusive, NPC1 promoter act inconclusive, SMN2 splice enh 22µM, Rab9 prom act inconclusive, FLuc counter 6.7µM
O=c1c2ccccc2nc2sc(Nc3cccc(Cl)c3)nn12	ELG1 genotoxic inconclusive, NPC1 promoter act inconclusive, FLuc counter inconclusive (no result: SMN2 splice enh)
CCOc1ncccc1C(=O)NCCc1ccc(S(N)(=O)=O)cc1	none (no result: SMN2 splice enh)
Cc1ccccc1NC(=O)Cn1cc(S(=O)(=O)N2CCCC2)c(S(=O)(=O)N2CCCC2)c1	none (no result: ELG1 genotoxic, NPC1 promoter act, SMN2 splice enh, Rab9 prom act)
O=C(O)c1cccc(NC(=O)c2cc3cc(Br)cc(Br)c3oc2=O)c1	FLuc counter 12µM (no result: ELG1 genotoxic, NPC1 promoter act, Rab9 prom act)
Cc1cc(C)nc(SCC(=O)N/N=C/c2ccc3c(c2)OCO3)n1	ELG1 genotoxic inconclusive, NPC1 promoter act inconclusive, FLuc counter 9.53µM (no result: SMN2 splice enh)
O=C(COC(=O)c1ccccc1)c1ccc(Br)cc1	NPC1 promoter act 2.24µM, Rab9 prom act 3.98µM, FLuc counter 0.536µM
O=C(O)c1ccccc1NN=C1CCCCC1	ELG1 genotoxic inconclusive, NPC1 promoter act inconclusive, Rab9 prom act inconclusive, FLuc counter 11µM (no result: SMN2 splice enh)
CC(=O)[C@@]1(O)C(C)CC2C3C=C(C)C4=Cc5c(cnn5-c5ccccc5)C[C@]4(C)C3C(O)C[C@@]21C (some centres not stated)	none (no result: SMN2 splice enh)
O=C(/C=C\Nc1ccc(Cl)cn1)c1ccc(Br)cc1	ELG1 genotoxic inconclusive, NPC1 promoter act 2µM, SMN2 splice enh 11.2µM, Rab9 prom act 2.51µM, FLuc counter inconclusive
O=C1c2ccccc2CCC12N=NCC2c1ccc(Cl)cc1 (configuration not stated)	FLuc counter 21.3µM
NS(=O)(=O)c1ccc(N/N=C/c2cn(-c3ccccc3)nc2-c2ccccc2)c([N+](=O)[O-])c1	none
